From PubChem BioAssay (NCATS)
Inconclusive results are not listed. The source made the active and inactive calls. The call rests on the fitted dose curve; in most records, active means well fitted curve in the direction sought with a large enough effect; inconclusive means small, poorly fitted or top-dose-only effect, or another doubt; inactive means no such curve, though single readings can be large; an effect the other way counts as inactive or inconclusive.

Legend:
[1] = qHTS of pediatric cancer cell lines to identify multiple opportunities for drug repurposing: Primary screen for DAOY cells (AID 1347090); further: series mostly up to about 46 µM; nearly all actives have a fitted effect of over 55% in size
Outline: (§1)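 Eight- or eleven-point concentration series, 48 h treatment at 37 degrees C in growth media; readout CellTiter-Glo luminescence. Potency and efficacy were taken from the concentration-response curves.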

[2] = qHTS of pediatric cancer cell lines to identify multiple opportunities for drug repurposing: Primary screen for SJ-GBM2 cells (AID 1347091)
Outline: as §1

[3] = qHTS of pediatric cancer cell lines to identify multiple opportunities for drug repurposing: Primary screen for A673 cells (AID 1347092); further: nearly all actives have a fitted effect of over 45% in size
Outline: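 A673 cells (500-1,000 cells/well) were treated 48 hours at 37 degrees C with compounds at 11-point (0.78 nM to 46 µM) or 8-point (0.59 nM to 46 µM) dilutions. Viability read by CellTiter-Glo luminescence; concentration-response curves fitted.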

[4] = qHTS of pediatric cancer cell lines to identify multiple opportunities for drug repurposing: Primary screen for SK-N-MC cells (AID 1347093); further: series mostly up to about 46 µM
Outline: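 Metabolically active cells were quantified by ATP-dependent luminescence (CellTiter-Glo, 15 min at room temperature) following 48 h treatment. Cells had been plated at 500-1,000 per well and settled for 5 h beforehand.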

[5] = qHTS of pediatric cancer cell lines to identify multiple opportunities for drug repurposing: Primary screen for BT-37 cells (AID 1347094); further: series mostly up to about 57 µM
Outline: (§2)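 500-1,000 cells/well; 5 h pre-incubation 37 °C/5% CO2; compound pinned; 48 h; CellTiter-Glo, 15 min RT; luminescence. MIPE 11-pt from 0.78 nM, NPC 8-pt from 0.59 nM final. Bortezomib 2.3 µM final as positive control.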

[6] = qHTS of pediatric cancer cell lines to identify multiple opportunities for drug repurposing: Primary screen for NB-EBc1 cells (AID 1347095)
Outline: as §2

[7] = qHTS of pediatric cancer cell lines to identify multiple opportunities for drug repurposing: Primary screen for U-2 OS cells (AID 1347096); further: nearly all actives have a fitted effect of over 50% in size
Outline: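 Cells (500-1,000/well) in growth media were settled 5 h at 37 degrees C, then given compounds for 48 h. Viability was read as CellTiter-Glo luminescence. Primary runs used MIPE at 11 points (0.78 nM-46 µM) and NPC at 8 points (0.59 nM-46 µM); follow-ups used 11 points.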

[8] = qHTS of pediatric cancer cell lines to identify multiple opportunities for drug repurposing: Primary screen for Saos-2 cells (AID 1347097); further: nearly all actives have a fitted effect of over 40% in size
Outline: as §2

[9] = qHTS of pediatric cancer cell lines to identify multiple opportunities for drug repurposing: Primary screen for SK-N-SH cells (AID 1347098);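 further: DMSO served as neutral control and bortezomib at 2.3 µM as positive control; nearly all actives have a fitted effect of over 65% in size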
Outline: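 Cells (500-1,000/well) rested 5 h, then received compounds for 48 h; metabolically active cells were measured by CellTiter-Glo luminescence. Final concentrations spanned up to 46 µM (MIPE, 11-point) or 0.59 nM-46 µM (NPC, 8-point) in primary screens, 11-point in follow-ups.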

[10] = qHTS of pediatric cancer cell lines to identify multiple opportunities for drug repurposing: Primary screen for NB1643 cells (AID 1347099); further: nearly all actives have a fitted effect of over 50% in size
Outline: as §2

Measured: Potency

CCCCCCCCCCCCCCCC(=O)NCCO
inactive: all assays above

O=C(O)c1ccccc1-c1ccc(C(F)(F)F)cc1
inactive: all assays above

Oc1cccc(O)c1
inactive: all assays above

CCCCc1ncc(/C=C(\Cc2cccs2)C(=O)O)n1Cc1ccc(C(=O)O)cc1
inactive: all assays above

O=S(=O)(O)c1cc(I)c(O)c2ncccc12
inactive: all assays above

CCCOC(=O)c1ccccc1
inactive: all assays above

NC(=O)NNc1ccccc1
inactive: all assays above

CCCCCCCCCCCCCCCCCCOCC(O)CO (stereo not given)
inactive: all assays above

C[C@@H](O)[C@H](N)C(=O)O
inactive: all assays above

COc1ccc(S(=O)(=O)Nc2nnc(CC(C)C)s2)cc1
inactive: all assays above

CCCn1cnc2c1c(=O)n(CCCCC(C)=O)c(=O)n2C
inactive: all assays above

CC1CC(OC(=O)C(O)c2ccccc2)CC(C)(C)N1C (stereo not given)
inactive: all assays above

O=c1cc(CO)occ1O
inactive: all assays above

CCCCN1CCCC[C@H]1C(=O)Nc1c(C)cccc1C
inactive: all assays above

Cc1cc2c(cc1S(N)(=O)=O)S(=O)(=O)CCC2
inactive: all assays above

CC(C)(C)NCC(O)COc1ccc(NC(=O)NC2CCCCC2)cc1 (stereo not given)
inactive: all assays above

C[C@@H]1CCN(C(=O)[C@H](CCCN=C(N)N)NS(=O)(=O)c2cccc3c2NC[C@H](C)C3)[C@@H](C(=O)O)C1
inactive: all assays above

Cc1ncc([N+](=O)[O-])n1CC(O)CCl (stereo not given)
inactive: all assays above

Cn1c(=O)c2c(ncn2CC2OCCO2)n(C)c1=O
inactive: all assays above

CC(C)(C)C(=O)NCCCC(=O)O
inactive: all assays above

CCOC(=O)[C@H](CCc1ccccc1)N[C@@H](C)C(=O)N1C(=O)N(C)C[C@H]1C(=O)O
inactive: all assays above

Cc1cc(O)cc2c1O[C@](C)(CCC[C@H](C)CCC[C@H](C)CCCC(C)C)CC2
inactive: all assays above
